Screening data as filed in PubChem.
Rows were chosen to be rich in hits. Some 6.6% of all compounds tested hit in one or more screens of this group.
Bead autofluor: counter-screen for toxin protease inhibitors: compound fluorescence; compound autofluorescence counterscreen, microsphere flow cytometry; hits give high values; fluorescence intensity (concentration not given with the values); hit rate 3.1% among 360,000; AID 624483; in the data active = fluorescence intensity above about 16000; inconclusive = no clear call, values can overlap the other calls
BoNT-F LC inh: blocks Botulinum neurotoxin F light chain protease; Multiplex microsphere protease cleavage assay, flow cytometry; inhibition, % at 10 µM; hit rate 0.22% among 360,000; AID 588497; in the data active = inhibition above about 35%, passing the limit was not always enough; inconclusive = no clear call, values can overlap the other calls; also: plate controls were buffer without enzyme for full effect and enzyme alone for no effect
GDH-TPI inh: counter-screen for M. tuberculosis FBA inhibitors: GDH-TPI coupled enzymes; GDH-TPI coupled enzyme counterscreen, NADH absorbance; inhibition, % at 4.8 µM; hit rate 1.2% among 360,000; AID 588335; in the data active = inhibition above about 30%;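 also: 0% = DMSO wells and 100% = wells lacking the enzyme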
Mtb FBA inh: inhibits M. tuberculosis FBA enzyme | purified M. tuberculosis FBA, fluorescence read-out | inhibition, % at 1 µM | hit rate 2.3% among 360,000; in the data active = inhibition above about 27%;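 also: 0% = vehicle and 100% = reference inhibitor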
Target sequence (P9WQA3 whole entry, looked up): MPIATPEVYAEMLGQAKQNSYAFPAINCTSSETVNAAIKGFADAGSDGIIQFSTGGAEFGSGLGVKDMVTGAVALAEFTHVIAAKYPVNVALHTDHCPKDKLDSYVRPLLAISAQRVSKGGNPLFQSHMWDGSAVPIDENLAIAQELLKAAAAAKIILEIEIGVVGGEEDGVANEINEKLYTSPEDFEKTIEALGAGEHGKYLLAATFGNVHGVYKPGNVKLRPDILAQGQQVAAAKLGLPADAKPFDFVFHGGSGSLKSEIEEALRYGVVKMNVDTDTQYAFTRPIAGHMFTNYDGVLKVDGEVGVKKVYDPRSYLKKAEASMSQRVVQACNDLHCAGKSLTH
Anthrax LF prot: anthrax lethal factor protease inhibition | multiplex microsphere protease cleavage assay, LF | inhibition, % at 10 µM | hit rate 0.12% among 360,000 | AID 588501; also: plate controls were buffer without enzyme for full effect and enzyme alone for no effect
BoNT A protease: inhibitors of Botulinum neurotoxin A light chain protease. multiplex microsphere protease substrate cleavage, flow cytometry. inhibition, % at 10 µM. hit rate 0.17% among 360,000; also: plate controls were buffer without enzyme for full effect and enzyme alone for no effect
* marks the source's active call; other numbers are inactive results; ? = inconclusive; / = no result given; + = active, no number. Rule as the data show it, unless noted: active = inhibition above about 30%; inconclusive = no clear call, values can overlap the other calls; inactive = below that.

SMILES	Bead autofluor	BoNT-F LC inh	GDH-TPI inh	Mtb FBA inh	Anthrax LF prot	BoNT A protease
CCOc1ccc(S(=O)(=O)N(CC)CC)cc1NC(=O)c1ccc(N2CCCC2=O)cc1	4547	?	6	3	0	0
COc1ccc2oc3c(ccc[n+]3C)c(=O)c2c1	6029	1	/	6	-9	0
COc1ccc(-n2cnc3cc(NCc4ccccn4)ccc32)cc1	18683*	-6	-5	0	-3	2
Cc1ccccc1-c1nc(CN2CCCC(C(=O)NCCCN3CCOCC3)C2)c(C)o1 (stereo unspecified)	24221*	0	8	-6	0	0
CCOc1ccc(NC(=O)c2cccc(OC(=S)N3CCC(C)CC3)c2)cc1	3218	0	5	-2	-8	0
CC(C)OP(=O)(c1ccc(N(C)C)cc1)C(O)c1ccncc1 (stereo unspecified)	24190*	-4	-6	2	1	-2
CSc1nc(N)n2nc(-c3ccccc3)cc2n1	5298	-9	7	-1	-2	1
Fc1ccc(-c2[nH]ncc2CN(CC2CCC2)CC2CCCO2)c(F)c1 (stereo unspecified)	4380	-5	-3	-2	2	1
CC1(C)Cc2cccc(OCC(=O)OCC(=O)Nc3cccc(S(N)(=O)=O)c3)c2O1	4732	-6	0	-3	-2	-1
O=C(Nc1ccccc1C(F)(F)F)N1CCN(c2ccc3nncn3n2)CC1	20519*	-4	-13	-2	-4	-2
Cc1nc(NCCc2ccc(O)cc2)c2nnn(Cc3ccccc3)c2n1	3917	-2	16	-1	9	-1
CC(C)CCNC(=O)CSc1nc2ccccc2c(=O)[nH]1	17172*	-6	10	2	-4	-3
CCOC(=O)c1c(-c2ccc(C)o2)csc1NC(=S)NC(=O)c1ccccc1Br	16268*	-4	11	0	-8	0
Cc1cc(NCCCn2ccnc2)n2ncc(-c3ccc(Cl)cc3)c2n1	22244*	-2	22	12	-8	?
c1ccc(OCc2nn3c(-c4ccncc4)nnc3s2)cc1	21442*	-5	-7	0	-1	-4
COCCCNC(=O)c1c(N)n(-c2ccccc2)c2nc3ccccc3nc12	5406	-4	13	+	2	2
CCS(=O)(=O)N1CCN=C1SCc1cccnc1	2478	-2	0	2	1	0
COc1ccc(N=Nc2nc(-c3ccccc3)c(-c3ccccc3)[nH]2)cc1	2268	-13	4	-22	-5	1
COc1ccc(Cl)cc1C=CC=NNS(=O)(=O)c1ccc(C)cc1	3651	0	37*	0	-1	0
COc1cc(/C=N/NC(=O)C2COc3ccccc3O2)ccc1O (stereo unspecified)	4320	-1	19	1	1	-1
CN1CCC(OC(=O)c2ccco2)CC1	4480	-1	-3	-2	-2	-1
CC1(C)CC(=O)C(C=Nc2ccccc2C(=O)O)=C(O)C1	5861	-6	42*	13	-1	0
COC(=O)[C@]12CCCCC=C1N(CCC1=CCCCC1)C(=O)[C@H](CC(=O)N1CCOCC1)C2	5290	4	/	/	-1	0
O=C(COc1ccccc1Cl)NCCC1=CCCCC1	2364	-3	-7	-4	2	-1
Cc1nc(NS(=O)(=O)c2ccccc2)sc1C(=O)NNS(=O)(=O)c1ccccc1	6423	-2	4	2	0	-1
SMILES	Bead autofluor	BoNT-F LC inh	GDH-TPI inh	Mtb FBA inh	Anthrax LF prot	BoNT A protease
CCNC(=O)C1(C)CCN1Cc1cc(-c2ccccc2)n(C)n1 (stereo unspecified)	3462	-1	-4	1	-1	0
COc1cccc(N2CCc3c(C)nc4ccc(Cl)cc4c32)c1	3742	-8	4	16	5	-1
Cc1cc2nc(C(C)(C)C)c(Cc3ccccc3)n2c(C)c1Br	6022	-7	/	4	-8	0
Cc1ccc2cc(C(c3nnnn3C3CCCC3)N3CCN(c4ccc(F)cc4)CC3)c(=O)[nH]c2c1 (stereo unspecified)	22513*	0	5	-1	-3	0
Cc1ccc(N2CCN(C(=O)c3cc(-c4ccc(F)cc4)[nH]c3C)CC2C)cc1 (stereo unspecified)	3603	17	13	1	-5	-2
Clc1ccc2nc(-c3ccco3)c(Cc3ccccc3)n2c1	4578	8	/	3	10	6
COc1ccc(N(CC(=O)NC2CCCC2)C(=O)Cn2nnc(-c3ccc(OC)c(OC)c3)n2)c(OC)c1	3859	28	-5	2	-16	-3
O=S(=O)(Nc1nc2ccccc2nc1NCc1ccco1)c1ccc(Cl)cc1	2952	-3	10	2	-5	1
CCOCCCN1C(=O)CN(C2CCCCC2)C(=O)C1c1ccc(OC)c(OC)c1 (stereo unspecified)	10813	5	-2	0	3	0
O=C1CC(SC(=Nc2ccccc2)Nc2ccccc2)C(=O)N1c1cccc2ccccc12 (stereo unspecified)	2940	-1	-9	-2	-4	0
COc1ccc(-c2coc3cc(O)ccc3c2=O)cc1OC	2533	-1	21	17	-1	0
Cc1cccnc1NC(=O)C12CCC(C)(C(=O)O1)C2(C)C (stereo unspecified)	22033*	1	-4	1	0	1
COc1ccc(N(CC(=O)N2CCc3ccccc32)S(=O)(=O)c2c(C)nn(C)c2C)cc1	5998	-4	-7	13	-2	0
Cc1cc(N(CN2CCCC2=O)C(=O)c2ccc(F)cc2)no1	20214*	0	1	-1	-2	0
COc1ccccc1OCCNC1CCCC1	21707*	2	1	0	3	0
COc1cc(C2/C(=C(\O)c3ccc4c(c3)OCCO4)C(=O)C(=O)N2CCN2CCOCC2)cc(OC)c1OC (stereo unspecified)	4243	2	10	2	0	1
O=C(CCc1nc(-c2ccccc2)no1)NCCc1ccccc1	22301*	2	1	2	-10	3
CSc1nnc(-c2cnccn2)n1C	23864*	-5	1	-2	0	-1
CN(C)C(=O)Oc1ccc2ccccc2c1Cl	23669*	-3	3	1	-3	-1
O=C(CC1SC2=NCCN2C1=O)Nc1ccc(Cl)cc1 (stereo unspecified)	17758*	-7	1	-3	0	-3
NC(=S)N=Nc1c(O)cc(O)c2[nH]c(=O)ccc12	3847	-13	37*	-4	-9	-1
COc1ccc2[nH]c(=O)c(C(c3nnnn3C3CCCCC3)N3CCN(C)CC3)cc2c1 (stereo unspecified)	9789	2	21	20	5	0
COc1ccc(-c2nc(C#N)c(N3CCCCCC3)o2)cc1	12877	-12	17	194*	-4	-2
O=C(NCCC1CCCCN1S(=O)(=O)c1ccc(F)cc1)C(=O)Nc1ccccc1 (stereo unspecified)	6348	-5	-6	-3	-4	0
O=C(NCCO)c1cccc(Nc2nc(-c3ccccc3)c3cc(Cl)ccc3n2)c1	20185*	-4	10	-3	6	1
CCn1ncc(C2=NOC(C(=O)Nc3ccc(C)cc3)C2)c1C (stereo unspecified)	4558	13	-5	2	1	0
CC1(C)CN(Cc2ccccc2)C(=O)[C@H]1CC(=O)Nc1ccc(Br)cc1	3563	-8	-1	4	-4	0
